The results in this text go back to ChEMBL document CHEMBL3988442, “University of Dundee, Small-Polar-MMV Screening Library” (2021).

Structures are written as SMILES. Screen size: about 48,000 compounds; about 13,000 (27%) showed an effect of 50% or more. This is one part of the list.

This experiment relates to Wolbachia pipientis. Put plainly: Anti-Wolbachia Cell-Based Screen. The settings on record: 5 µM. Also on record: scale not given: in the data most compounds retested in dose-response had high values. The experiment is classed as functional.
`O=C(CN1CCN(c2ccnc3c(F)ccc(F)c23)CC1)NC1CC1`: the “Percent Effect” value stood at -1.102%.
For `c1ccc2c(CC3CN(Cc4nccs4)CCO3)cccc2c1` (stereo not given), the “Percent Effect” value is reported as -0.1296%.
As for `COc1ccc(F)c(F)c1CN1CCN(CC(C)C)C(=O)C1C` (stereo not given), the “Percent Effect” value was 1.65%.
Under `CN(CC(=O)N1CCC(Oc2ccc(C(F)(F)F)cn2)CC1)S(C)(=O)=O` stands 103.2%.
As to `c1csc(-c2noc(CN3CCc4c(ncn4C4CC4)C3)n2)c1`, the “Percent Effect” value is -1.185%.
As for `Cc1nn(CC(=O)Nc2cccc(F)c2)c(N)c1C#N`, the “Percent Effect” value is on record as -11.77%.
With `CSc1ccc(CN2C[C@@H]3CC[C@@](O)(c4ccc(C)cn4)[C@@H]3C2)cc1`, the “Percent Effect” value came to 135.2%.
Regarding `CN1CC2(CCN(C(=O)COc3ccc(Cl)cc3Cl)CC2)OC1=O`, the “Percent Effect” value was -5.539%.
On to `O=C(NCc1cn2c(n1)CN(CC1CCOCC1)CC2)C1CCC1.O=C(O)C(F)(F)F`, for which the “Percent Effect” value is recorded as -3.322%.
Under `CC1(C(N)=O)CN(CC2CCC2)CCO1` (stereo not given) stands 100.1%; under `CNS(=O)(=O)Cc1cccc(CNCc2ccsc2)c1`, -11.11%.
For the compound `CN(Cc1ccco1)Cc1cnc2n1CCN(c1ccccn1)CC2.O=C(O)C(F)(F)F.O=C(O)C(F)(F)F`, the “Percent Effect” value is reported as 10.62%.
Under `c1nc2n(c1CN1CCOCC1)CCN(C1CCOC1)CC2` (stereo not given) stands -7.987%; under `CC(C(=O)N1CCN(C(=O)c2ccc(F)cc2F)CC1)n1ccnc1` (stereo not given), -6.751%.
With `Cc1cc(F)ccc1S(=O)(=O)NCc1cccc(C(=O)N2CCCC2)c1`, the “Percent Effect” value is 0.7357%.
For the compound `O=C(NCC1Cn2nnc(-c3ccsc3)c2CO1)N1CCCC1` (stereo not given), the “Percent Effect” value is -5.299%.
On to `CC(=O)N1CCCC1c1nnn2cc(Nc3ccccc3)ccc12.O=C(O)C(F)(F)F` (stereo not given), for which the “Percent Effect” value is on record as -10.64%.
`Cn1cnc2c1C(COCc1cccnc1)N(Cc1ccccn1)CC2` (stereo not given): the “Percent Effect” value is -4.63%.
Regarding `Cc1cnc(C(=O)NCC(c2ccc(C)o2)N2CCOCC2)cn1` (stereo not given), the “Percent Effect” value was -11.84%.
For `COc1ccc(N2CCN(C(=O)Cn3nc(C)c(C)c3C)C(C)C2)cc1` (stereo not given), the “Percent Effect” value is reported as -0.23%.
Under `O=C(CS(=O)(=O)Cc1cc(Cl)c2c(c1)OCO2)N1CCCCCC1` stands 135.5%; under `O=C(O)C(F)(F)F.c1cncc(N2CCCC3(CCN(CC4CCCO4)CC3)C2)c1` (stereo not given), 83.5%.
`Cc1ccc2nc(C)c(C)c(C(=O)NCCCn3ccnn3)c2c1`: the “Percent Effect” value was -15.24%.
In the case of `CC(C)Nc1cc(-c2c[nH]nc2C2CCN(C(=O)C3CCC3)C2)ccn1` (stereo not given), the “Percent Effect” value is reported as 269%.
As for `O=S(=O)(CCN1CCCCC1Cn1cncn1)c1ccccc1` (stereo not given), the “Percent Effect” value is recorded as 104.1%.
